# In the supplement of paper PMC6555819:
# Experiments:
# Assay in all cases: PBM binding z-score (relative to random genomic background probes); higher = stronger binding; sequences stand for … in GC…GCGATTGACAGCGTAGAATGAAGG
# [1] = system: PPARg:RXRa DBDmut IVT, anti-RXR (DBD mutation: RXRa K156A/R161A, NR concentration 270 nM, RXRa partner concentration 90 nM)
# How it was run: (§1)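 Custom Agilent 4×180K protein-binding microarrays carried double-stranded probes, each with a 34-nt variable region. These regions held direct-repeat seeds, single-nucleotide variants, half-site ablations and random human genomic background sequences. Ligand-free nuclear receptor dimers were incubated on the arrays for 1 h, antibodies against each partner (one per run) detected binding, and scanned fluorescence was regression-normalized. Binding z-scores take the random background probes as reference.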
# [2] = system: PPARg:RXRa IVT, anti-PPARg (NR concentration 270 nM, RXRa partner concentration 90 nM)
# How it was run: as §1
# [3] = system: PPARg DBDmut:RXRa IVT, anti-PPARg (DBD mutation: PPARg1 K132A/R137A, NR concentration 270 nM, RXRa partner concentration 90 nM)
# How it was run: as §1
# [4] = system: PPARg DBDmut IVT, anti-PPARg (DBD mutation: PPARg1 K132A/R137A, NR concentration 270 nM)
# How it was run: as §1
# [5] = system: PPARg homodimer (NR concentration 180 nM)
# How it was run: as §1
# [6] = system: PXR:RXRa (NR concentration 270 nM, RXRa partner concentration 90 nM)
# How it was run: as §1
# [7] = system: PXR homodimer (NR concentration 270 nM)
# How it was run: as §1
# [8] = system: RARa:RXR (NR concentration 270 nM, RXRa partner concentration 90 nM)
# How it was run: as §1
# [9] = system: RARa homodimer (NR concentration 270 nM)
# How it was run: as §1
# [10] = system: RARb:RXRa (NR concentration 270 nM, RXRa partner concentration 90 nM)
# How it was run: as §1
Sequence,PBM binding z-score [1],PBM binding z-score [2],PBM binding z-score [3],PBM binding z-score [4],PBM binding z-score [5],PBM binding z-score [6],PBM binding z-score [7],PBM binding z-score [8],PBM binding z-score [9],PBM binding z-score [10]
GCTGCTAGGTCAACTGATGGTCTGCTAAAGCTCG,4.88,4.03,0.365,-0.14,1.69,1.37,-0.53,2.39,0.112,4.1
CGAACGAGGGCATGAGTTGATAACAAATGCCGAT,2.8,1.8,0.105,-0.206,0.149,0.497,0.164,0.612,-0.168,1.83
CCGAATGGGGCAGAAAGGTTACCATACCATCCGG,0.269,1,-1.13,-0.938,0.818,1.11,0.134,1.8,-0.0696,1.89
CGTCCAAGGTCAAATGTCAGTGAAGAGATGACGG,3.67,4.11,0.495,-0.392,2.49,4.82,1,5.67,0.72,5.38
AGAATGAGGTTATTAAGACCAGGGAATTGCGGTC,2.67,2.43,1.16,0.232,0.709,1.02,-0.304,1.49,-0.0801,1.38
CATACAGGGTCAGCTAGGCAAGAGTAGGGACGGC,0.883,2.27,0.128,0.564,1.62,1.97,-0.336,2.62,0.47,3.91
CCGACTGGGTCAAGGTTACCATAACGCACAGCCA,5.21,5.93,0.445,-0.0986,1.69,2.17,0.366,2.76,0.448,3.62
CCTACTGGGCCAGCAGGTCATTGATATCAACGTT,3.7,4.16,-0.155,-0.528,1.02,1.46,-0.0906,1.8,-0.335,1.88
TCATATAGATAAAGGTGAAAGTCGAACGATATGA,2.13,1.9,1.06,1.29,1.18,0.893,-0.0494,1.43,0.832,1.61
AGAACGAGGGCAATGAGCTGATAGCACGGGTGGC,3.25,2.14,0.548,-0.351,-0.0817,0.131,0.0255,0.176,-0.301,2
CCTACTGAGCCAAAGGTCATTGATTCCAATGCTC,1.79,3.91,0.27,0.224,5.35,5.49,2.67,5.91,2.36,4.57
TTAATGAGGTTAAAGATCAGGGAACGTGGCGTCG,4.2,4.61,2.12,1.16,1.89,2.4,0.342,3.61,1.1,2.33
ACAGACAGGTGATGAAGGTAACACAGGCTATCAT,0.127,0.744,0.824,0.414,0.26,-0.00388,0.386,0.0316,0.746,0.493
CCTACTGGGCCAACGGTCATTGATTCCAATGCTC,3.68,4.73,-0.311,-0.326,0.249,-0.304,0.00743,-0.143,-0.558,1.37
ATCTCTAGCTAAAAGTTCAGTGAATCCCGAGGAT,-0.639,-0.151,0.697,1.23,0.702,1.3,1.49,0.379,0.986,2.17
CGAACGAGCGCATGAGTTGATAGCAAATGCCGAT,-0.785,-0.827,-0.939,-1.33,-2.16,-0.509,-0.275,-0.304,-0.678,-1.03
CAAACTAGGTCACATAGGTCAAAGTCCGTGCGTA,8.33,8.57,3,4.3,4.12,5.04,4,5.51,2.09,4.7
TCTAGTTGGTCTCGGAGGTCACACACGACGGGTA,1.7,2.32,1.38,1.29,2.19,4.11,0.901,4.22,0.998,3.35
ACAGACAGGTAATGAAGGTAACTCAGGCTATCAT,-0.129,0.574,0.213,0.735,0.348,0.147,0.218,0.263,0.161,0.169
TCTAGTTGGTCAAAGGTCGCACACTCGAAATGCG,3.09,5.25,1.76,1.51,4.25,3.78,0.71,5.01,1.36,3.29
ACTTACGGGTCAACGAGGATATAGCACGCGTATA,3.44,3.76,1.49,1.58,2.26,3.34,0.678,4.19,1.35,3.88
CTCGAAAGGTCGGTTGAGGTGAGTTTACGGATAA,1.08,0.924,-0.565,-0.36,0.854,3.83,0.588,2.16,-0.143,3.09

Sequence,PBM binding z-score [1],PBM binding z-score [2],PBM binding z-score [3],PBM binding z-score [4],PBM binding z-score [5],PBM binding z-score [6],PBM binding z-score [7],PBM binding z-score [8],PBM binding z-score [9],PBM binding z-score [10]
TAGCCTAGGTCATGCGGGCCAGTGTAGTGTCGGC,1.76,2.75,-0.395,-0.723,0.153,1.23,-0.733,1.69,-1.29,3.72
CCGACTGGGGCAAAGGTTAACATACTCAGTACGA,4.64,6.54,0.226,-0.237,1.61,3.12,-0.0875,4.64,0.346,2.77
CCTACTGGGCCATCAGGTCATTTATATCAACGTT,3.78,5.03,0.0191,0.266,1.09,1.59,0.478,2.06,0.492,1.75
CCTTACGGCTCACTCCAGGTTATAGCATCGGAGT,0.594,-0.0865,-0.339,-0.313,0.301,-0.0761,0.257,0.372,0.095,0.00286
CCGACTGGGGCAAGGTTACCATTACGCACAGCCA,2.66,3.49,-0.296,-0.507,0.706,0.214,-0.376,0.792,0.0733,1.56
TAGCCTAGATCATGGGCCAGTATACCACGCGAAC,0.188,0.69,-0.074,-0.614,-1.13,-0.835,-0.709,-0.943,-0.47,-0.479
CCTAGCAGGCCAATCTGGGTCACTCACGGCTTGA,4.16,4.93,-0.714,-0.428,0.645,0.777,-0.161,1.18,-0.509,1.56
AAACCAAGGTGATCGTGAGGTCGTTGATACTAAC,0.846,1.19,0.252,0.247,0.649,3.05,1.5,2.16,-0.27,1.24
CGTCCTAGGTCAAGGTCAGTGAAAGAGACTCGAA,3.53,4.08,0.311,0.279,3.52,3.4,0.941,4.02,1.1,5.01
AGAATGAGGTTAAGGTCAGGGAAACAGAATACAT,3.24,4.55,1.51,0.964,3.35,3.77,1.59,4.47,2.44,4.27
GCGACTGGCGCATCAGCAGGTTACCATAACTTAA,-0.575,-0.748,-1.28,-1.31,-0.552,-0.518,-0.619,-0.34,-0.992,-1.03
ACTAGCAGGCCTAGGGTCACTCAAGATTAGTCCG,-0.156,0.917,-0.943,-1.16,1.39,2.65,0.0787,3.09,-0.643,2.44
CTCGAAAGGTCGGTTGACGTGAGTATACGGATAA,0.129,0.68,0.821,0.0479,0.644,1.01,-0.25,1.5,-0.0456,2.91
CCGACTGGGGCAAAGGCTACCATACTCAGTACGA,2.79,3.71,-0.0188,-0.284,0.531,-0.487,-0.267,-0.203,-0.204,0.812
GCTAGTTGGTCAGGAAAAGGTCACACACCGGTCG,0.896,2.59,-0.101,0.0698,5.18,4.97,1.13,5.97,3.68,4.17
CCTAGCAGGCCAGGGACACTCAAGCATTTCGCTT,0.0615,-0.258,-0.983,-1.15,-0.379,-0.644,-0.46,-0.225,-0.182,0.347
GCGACTGGGGCAAAGCGGGTTACCATAAGGTTGG,4.18,3.67,-0.432,-0.894,-0.11,0.293,-0.451,0.625,-0.887,0.922
TCATATAGGTAATACAGGTCAAAGTCGGCATCTA,4.69,4.55,2.09,2.09,2.8,3.34,1.5,3.94,2.09,2.49
TGAATGAGGTTAAAGATGAGGGAACGTGGCGTCG,2.54,2.8,0.619,0.196,0.933,1.49,0.214,2.17,0.368,2.1
ACAGACAGGTGATGAAGGTAACTCAAGCTATCAT,0.0752,0.481,-0.066,0.468,0.000193,-0.188,0.00644,-0.191,0.18,0.252
TCTAGTTGTTCAAAGGTCACACACTCGAAATGCG,2.71,4.64,1.27,1.68,4.16,5.49,1.93,5.89,4.19,5
TCTAGTTGGTCAAAGGTCACACAATCGAAATGCG,3.58,6.28,1.49,2.13,4.36,5.97,2.1,7.76,3.91,5.16
